Source: PubChem BioAssay (NCI)
Where “and” joins values, the source holds several entries; their conditions need not be identical. Equal values may be shown once. Compounds without any hit were thinned out: in the full panel of roughly 83,000, 20% have a hit.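 A percent growth of 40 corresponds to 60% growth inhibition; 0 means no net growth; -100 means all cells died. Active threshold: below 10.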 Calls of active or inactive are those of the source.

What was measured:
Test in all cases: NCI-60 one-dose screen, 48 h (100 = growth as untreated, 0 = no growth, -100 = all killed)
Settings in all cases: 10 µM unless noted
HCT-15 colon = system: HCT-15 colon
HT29 colon = system: HT29 colon
SNB-75 CNS = system: SNB-75 CNS
SNB-19 CNS = system: SNB-19 CNS
U251 CNS = system: U251 CNS
PC-3 prostate = system: PC-3 prostate
SK-MEL-5 melanoma = system: SK-MEL-5 melanoma
UACC-62 melanoma = system: UACC-62 melanoma
LOX IMVI melanoma = system: LOX IMVI melanoma
SK-MEL-28 melanoma = system: SK-MEL-28 melanoma
SK-MEL-2 melanoma = system: SK-MEL-2 melanoma
EKVX NSCLC = system: EKVX NSCLC
SN12C renal = system: SN12C renal
UO-31 renal = system: UO-31 renal
TK-10 renal = system: TK-10 renal
ACHN renal = system: ACHN renal
CAKI-1 renal = system: CAKI-1 renal
A498 renal = system: A498 renal
CCRF-CEM leukemia = system: CCRF-CEM leukemia
MOLT-4 leukemia = system: MOLT-4 leukemia

SMILES	growth (HCT-15 colon)	growth (HT29 colon)	growth (SNB-75 CNS)	growth (SNB-19 CNS)	growth (U251 CNS)	growth (PC-3 prostate)	growth (SK-MEL-5 melanoma)	growth (UACC-62 melanoma)	growth (LOX IMVI melanoma)	growth (SK-MEL-28 melanoma)	growth (SK-MEL-2 melanoma)	growth (EKVX NSCLC)	growth (SN12C renal)	growth (UO-31 renal)	growth (TK-10 renal)	growth (ACHN renal)	growth (CAKI-1 renal)	growth (A498 renal)	growth (CCRF-CEM leukemia)	growth (MOLT-4 leukemia)
CCN(CC)Cc1cc2[nH]c3c4ccc(Cl)cc4ncc3c2cc1OC	45.9% (inactive) and 16.8% (inactive)	10.2% (inactive) and 9.65% (active)	74.9% (inactive) and 84.7% (inactive)	104% (inactive) and 103% (inactive)	3.79% (active) and 64.8% (inactive)	52.4% (inactive) and 70% (inactive)	-97.7% (active)	35% (inactive) and 110% (inactive)	-71.8% (active) and -38.7% (active)	-90% (active) and 115% (inactive)	160% (inactive) and 97.9% (inactive)	83.5% (inactive) and 75% (inactive)	72.9% (inactive) and 78.8% (inactive)	110% (inactive) and 66.2% (inactive)	123% (inactive) and 89.8% (inactive)	83.7% (inactive) and 73.4% (inactive)	31.9% (inactive) and 81.3% (inactive)	146% (inactive) and 106% (inactive)	-21.5% (active) and 61% (inactive)	40.4% (inactive)
C/C(=C\c1ccccc1)C(O)C(=O)c1nc2ccc([N+](=O)[O-])cc2[nH]c1=O (stereo not given)	100% (inactive)	102% (inactive)	88.6% (inactive)	85.5% (inactive)	83.2% (inactive)	79.7% (inactive)	82.6% (inactive)	72.3% (inactive)	75.9% (inactive)	112% (inactive)	93.6% (inactive)	92.6% (inactive)	90% (inactive)	74.4% (inactive)	109% (inactive)	81% (inactive)	96% (inactive)	110% (inactive)	74.8% (inactive)	91% (inactive)
COc1ccc(CCl)c(C)c1OC	106% (inactive)	102% (inactive)	104% (inactive)	107% (inactive)	97.6% (inactive)	94.2% (inactive)	90.8% (inactive)	99.5% (inactive)	94.3% (inactive)	109% (inactive)	104% (inactive)	104% (inactive)	98.2% (inactive)	89.7% (inactive)	102% (inactive)	110% (inactive)	101% (inactive)	89.5% (inactive)	97.3% (inactive)	104% (inactive)
CC(C)(C(=O)c1cccnc1)c1cccnc1	104% (inactive) and 105% (inactive)	104% (inactive) and 119% (inactive)	107% (inactive) and 103% (inactive)	111% (inactive) and 115% (inactive)	103% (inactive) and 116% (inactive)	89.5% (inactive) and 92.5% (inactive)	98.4% (inactive) and 106% (inactive)	101% (inactive) and 103% (inactive)	102% (inactive) and 111% (inactive)	112% (inactive) and 121% (inactive)	101% (inactive) and 99.7% (inactive)	102% (inactive) and 124% (inactive)	96.1% (inactive) and 113% (inactive)	77.5% (inactive) and 93.4% (inactive)	103% (inactive) and 110% (inactive)	97.3% (inactive) and 111% (inactive)	98.5% (inactive) and 109% (inactive)	73.3% (inactive) and 130% (inactive)	91.8% (inactive)	96.3% (inactive) and 126% (inactive)
COCCNC(C)=O	100% (inactive)	108% (inactive)	99.2% (inactive)	104% (inactive)	98.1% (inactive)	101% (inactive)	96.7% (inactive)	99.9% (inactive)	105% (inactive)	112% (inactive)	105% (inactive)	105% (inactive)	97.7% (inactive)	98.2% (inactive)	102% (inactive)	110% (inactive)	98.5% (inactive)	89.6% (inactive)	113% (inactive)	119% (inactive)
COc1ccc(/C=N/Nc2nc3ccccc3s2)cc1	90.4% (inactive)	92.3% (inactive)	80.5% (inactive)	99% (inactive)	85.9% (inactive)	81.2% (inactive)	91.6% (inactive)	83% (inactive)	95.4% (inactive)	99.2% (inactive)	117% (inactive)	67.4% (inactive)	89% (inactive)	62.6% (inactive)	112% (inactive)	90.6% (inactive)	79.9% (inactive)	115% (inactive)	34.7% (inactive)	85.8% (inactive)
